Inconclusive results are not listed. A number with no mark means an inactive call. The source made the active and inactive calls. Calls come from the whole dose curve; as a rule, active = well fitted cell-killing curve with a large enough effect; inconclusive = small, poorly fitted or top-dose-only effect, or effect the other way; inactive = no such curve, though single readings can be large or run the other way.

The viability is a read-out of living cells in per cent, often relative to untreated cells.
Potency is the fitted concentration of half-maximal effect.

The test is described as follows: Quantitative High-Throughput drug screen in 47 multiple myeloma cell lines against the NCATS MIPE library collection: ARD_JJKsccE7 cell viability assay (AID 1918929). As to conditions: ARD myeloma cell line viability, CellTiter-Glo, 48 h; series mostly up to 45.8 µM; viability: at the top concentration. From the text:
PI: Beverly A. Mock Ph.D.
Laboratory of Cancer Biology and Genetics,
Center for Cancer Research, National Cancer Institute,
National Institute of Health, Bethesda, Maryland
Drug resistance and disease progression are common in multiple myeloma (MM) patients, underscoring the need for new therapeutic combinations. […] We hypothesized that effective combinations would reduce MYC expression and enhance p16 activity. […] These preclinical data identify potentially useful drug combinations for evaluation in drug-resistant MM and reveal potential mechanisms of combined drug sensitivity.
Described herein is the primary MIPE qHTS used to cherrypick compounds. Validated compounds were then further tested for potential synergistic activiy.
[1] Peat TJ, Gaikwad SM, Dubois W, Gyabaah-Kessie N, Zhang S, Gorjifard S, Phyo Z, Andres M, Hughitt VK, Simpson RM, Miller MA, Girvin AT, Taylor A, Williams D, D'Antonio N, Zhang Y, Rajagopalan A, Flietner E, Wilson K, Zhang X, Shinn P, Klumpp-Thomas C, McKnight C, Itkin Z, Chen L, Kazandijian D, Zhang J, Michalowski AM, Simmons JK, Keats J, Thomas CJ, Mock BA. Drug combinations identified by high-throughput screening promote cell cycle transition and upregulate Smad pathways in myeloma. Cancer Lett. 2023 Aug 1;568:216284. doi: 10.1016/j.canlet.2023.216284. Epub 2023 Jun 24. PMID: 37356470; PMCID: PMC10408729.
SEQUENCE No. (e.g., 1, 2, 3, etc.); […] (e.g., Cells, Incubation, Reagent, etc.); VALUE and DESCRIPTION.
1; Cells; 5 uL; white, solid bottom 1536-well Greiner assay plate.
2; Compounds; 23 nL; Kalypsis pin tool (Wako USA) equipped with a 1536-well pin head to transfer to the assay plates.
3; Incubation; 48 hours; 37C incubation.
4; Reagent;5uL; CellTiter Glo (Promega).
5; Detector; 425V; Luminescence; Viewlux PerkinElmer.
NOTES (numbers refer to Sequence numbers above)
1. The cell-based screening methods employed in this study were like those previously published. Briefly, the corresponding myeloma cell lines were screened in 1,536-well plates with 500 cells, 5-uL per well for inhibition of cell viability (assessed by measuring ATP levels with CellTiterGlo).
2. NCATS MIPE 4.0 library of approved and investigational drugs were added using the Kalypsis pin tool. Wells treated with DMSO only for 100% viability and media only wells for 0% viability were used as controls.
3. The assay plates were covered and incubated for 48 hours in a 37C, 5% CO2 incubator with controlled humidity.
4. After 48 hours, CellTilter-GloTM luminescent substrate mix (Promega) reagent was added to the assay plate and plates we incubated for 5 min at room temperature.
5. Signal was measured as median relative luminescence units on a ViewLux (PerkinElmer) multiplate reader.
[1] Heske CM, Davis MI, Baumgart JT, Wilson K, Gormally MV, Chen L, Zhang X, Ceribelli M, Duveau DY, Guha R, Ferrer M, Arnaldez FI, Ji J, Tran HL, Zhang Y, Mendoza A, Helman LJ, Thomas CJ. Matrix Screen Identifies Synergistic Combination of PARP Inhibitors and Nicotinamide Phosphoribosyltransferase (NAMPT) Inhibitors in Ewing Sarcoma. Clin Cancer Res. 2017 Dec 1;23(23):7301-7311. doi: 10.1158/1078-0432.CCR-17-1121. Epub 2017 Sep 12. PMID: 28899971; PMCID: PMC6636827.
With `CC(C)c1nn(-c2c(Cl)cccc2Cl)c2nc(Cc3ccc(OCCO)cc3)[nH]c(=O)c12`, the “viability” value was 140%.

As for `COc1ccc(OC)c(-c2nnc3ccc(-c4ccc(OC)c(O[C@@H]5CCOC5)c4)nn23)c1`, the Potency was 16.6 µM (active).

In the case of `Cc1ccc(S(=O)(=O)Nc2cc(Cl)ccc2C(=O)Nc2nc(-c3ccccc3)cs2)cc1`, the Potency is 7.43 µM (active).

In the case of `COc1ccc(C=Cc2cc(OC)c(OC)c(OC)c2)cc1O`, the “viability” value was 13.3%.

On to `Cc1ccc2nc(NC(=O)CSc3nc4c(c(=O)n3-c3ccccc3)SCC4)sc2c1`, for which the Potency was 13.2 µM (active).

On to `N#CCNC(=O)c1ccc(-c2ccnc(Nc3ccc(N4CCOCC4)cc3)n2)cc1`, for which the “viability” value is 140%.

Take `Nc1ccn([C@@H]2CS[C@H](CO)O2)c(=O)n1`: the “viability” value is 117% [at 92.2 µM].

For `C[C@@H]1COC(Nc2ccc3ncnc(Nc4ccc(OCc5nccs5)c(Cl)c4)c3c2)=N1`, the Potency is 4.18 µM (active).

In the case of `Cn1cc(-c2[nH]c3cc(NC(=O)[C@H](N)C4CCCCC4)cc4c3c2C=NNC4=O)cn1`, the Potency was 4.69 µM (active).

`C=CC(=O)Nc1cc2c(Nc3ccc(F)c(Cl)c3)ncnc2cc1C#CC(C)(C)N1CCN(C)CC1`: the Potency is 1.05 µM (active).

Turning to `CC(NCc1ccc2c(c1)nc(NC(=O)c1ccc(-c3cn[nH]c3)s1)n2CC(C)(C)O)C(C)(C)C` (stereo not given), the Potency is 0.296 µM (active).

Take `CC[C@@H]1C(=O)N(C)c2cnc(Nc3ccc(C(=O)NC4CCC(N5CCN(CC6CC6)CC5)CC4)cc3OC)nc2N1C(C)C` (stereo not given in full): the Potency was 0.0833 µM (active).

Turning to `Cc1cc(Nc2cc(NC(=O)c3c(Cl)cccc3Cl)ccn2)nc(N)n1`, the Potency is 0.209 µM (active).

Turning to `CC(C)(C)c1cnc(CSc2cnc(NC(=O)C3CCNCC3)s2)o1`, the Potency was 0.235 µM (active).

Turning to `O=C(O)c1ccc2c(c1)nc(Nc1cccc(Cl)c1)c1ccncc12`, the Potency is 8.33 µM (active).

For the compound `CNC(=O)c1nn(C)c2c1C(C)(C)Cc1cnc(Nc3ccc(N4CCN(C)CC4)cc3)nc1-2`, the Potency was 3.32 µM (active).

`CC=C1NC(=O)[C@H]2CSSCCC=C[C@H](CC(=O)N[C@H](C(C)C)C(=O)N2)OC(=O)[C@H](C(C)C)NC1=O`: the Potency was 0.0118 µM (active).

With `CC(O)C1C(=O)N2C(C(=O)O)=C(SC3CNC(C(=O)N(C)C)C3)C(C)C12` (stereo not given), the “viability” value was 108%.

Consider `CC(C)c1cc(C(=O)N2Cc3ccc(CN4CCN(C)CC4)cc3C2)c(O)cc1O`, for which the Potency was 0.0935 µM (active).

Consider `CNc1nccc(-c2cccnc2Oc2cc(C(=O)Nc3cccc(C(F)(F)F)c3)ccc2C)n1`, for which the Potency was 9.35 µM (active).

`Nc1ccccc1NC(=O)c1ccc(CNc2nccc(-c3cccnc3)n2)cc1`: the Potency is 0.935 µM (active).

In the case of `CCN1CCN(CC(=O)Nc2ccc(-c3cccc4c(=O)cc(N5CCOCC5)oc34)c3sc4ccccc4c23)CC1`, the Potency was 0.0118 µM (active).

In the case of `Cc1ccc(C(N)=O)cc1Nc1nccc(-c2cn(C(C)C)c3cnccc23)n1`, the Potency was 3.72 µM (active).

As to `Cc1cnc(Nc2ccc(F)cc2Cl)nc1-c1c[nH]c(C(=O)N[C@H](CO)c2cccc(Cl)c2)c1`, the Potency was 14.8 µM (active).

Take `Nc1cccc(-c2cc3c(Oc4cccc(O)c4)ncnc3[nH]2)c1`: the “viability” value is 165%.

As to `O=C(Nc1ncc(-c2cc(C(F)F)nn2-c2c(Cl)cccc2Cl)s1)C1CC1`, the Potency is 0.296 µM (active).

On to `c1nc2nc(Nc3ccc(N4CCOCC4)cc3)nc(NC3CCCCC3)c2[nH]1`, for which the Potency is 3.32 µM (active).

`COc1cccc2nc(-c3cccs3)nc(NN3C(=O)C=C(C)C3=O)c12`: the Potency is 1.66 µM (active).

Consider `NC(=O)c1c(OCc2c(F)cc(Br)cc2F)nsc1NC(=O)NCCCCN1CCCC1`, for which the “viability” value was 142%.

As to `CC1(C)CC(=O)c2c(C(F)(F)F)nn(-c3ccc(C(N)=O)c(NC4CCC(OC(=O)CN)CC4)c3)c2C1` (stereo not given), the Potency is 0.0935 µM (active).

For the compound `CN1CCN(c2cc(C(=O)Nc3ccc4c(c3)-c3c(c(C(N)=O)nn3-c3ccc(F)cc3)CC4)c(Cl)cn2)CC1`, the Potency was 16.6 µM (active).

Take `Cc1cc(Nc2nc(N[C@@H](C)c3ccc(F)cc3)c(C#N)cc2F)n[nH]1`: the Potency is 0.332 µM (active).

With `COc1cccc2c(NCc3ccccc3)nc(-n3c(N)nc4ccccc43)nc12`, the Potency was 4.69 µM (active).

Consider `Cc1ccc(C(=O)Nc2ccc(CN3CCN(C)CC3)c(C(F)(F)F)c2)cc1C#Cc1cnc2cccnn12`, for which the Potency is 14.8 µM (active).

On to `CCc1c2c(nc3ccc(O)cc13)-c1cc3c(c(=O)n1C2)COC(=O)[C@]3(O)CC`, for which the Potency was 1.66 µM (active).

In the case of `CCCCN1CCC(CNC(=O)c2c3n(c4ccccc24)CCCO3)CC1`, the Potency is 16.6 µM (active).

Turning to `COc1cc(OC2CCN(C)CC2)ccc1Nc1ncc2c(n1)n(C1CCCC1)c(=O)n2C`, the Potency was 9.35 µM (active).

As for `Nc1nc(NCCNc2ncc(-n3ccnc3)c(-c3ccc(Cl)cc3Cl)n2)ccc1[N+](=O)[O-]`, the Potency was 6.62 µM (active).

Turning to `COC(=O)Nc1nc2ccc(C(=O)c3ccc(F)cc3)cc2[nH]1`, the Potency was 0.332 µM (active).

On to `Cc1ccc(C(=O)Nc2cccc(C(F)(F)F)c2)cc1-c1ccc2nc(NCCN3CCOCC3)ncc2c1`, for which the Potency was 2.64 µM (active).

These data come from PubChem BioAssay (NCATS).
